# Assay results: the supplement of paper PMC10338343
# ± gives the standard deviation.
# System: EfPiwi piRISC loaded with L1MC piRNA (26 nt)
# Assay: pre-steady-state target cleavage rate (min^-1); auxiliary factor: 500 nM Ephydatia muelleri Gtsf1; guide: L1MC piRNA 5'p-UAACUAAAUACUAUGCAAGCUGUAGG; MIWI and MILI are mouse PIWI proteins and EfPiwi is from a freshwater sponge; tags in brackets are library labels; higher = faster piRNA-guided slicing of the target
# Method in brief: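 Active affinity-purified piRISC carrying one synthetic guide (1 nM) was mixed with a transcribed, DNA-blocked target RNA library […] in HEPES–potassium acetate buffer at 33 °C for 0–8 or 0–960 min, with or without 500 nM GTSF1 partner protein. Uncleaved targets were then sequenced and normalised to depth and to weakly complementary targets. Three trials were pooled, and k3 was capped at 0.0001 min^-1. A burst-and-steady-state fit was applied to obtain the pre-steady-state cleavage rate.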
row,Sequence,pre-steady-state target cleavage rate
1,UCCUGGAUCAGCUUGCGAUAGUAUUUAGUUA,0.00281 ± 0.0027
2,UCCUCCUACAGCUUGCCUAGUAUUUAGUUA,0.0514 ± 0.014
3,UCCUGCUACAGCUUGCAUAGUAUGUAGUUA,0.00311 ± 0.0014
4,UCCUCCUACAGCUUGCAUAGUAUAUACAAA,0.00313 ± 0.003
5,UCCUGGAUGUGCUUGCAUAGUAUUUACUAA,0.146 ± 0.073
6,UCCUGGAACAGCAUGCAUAGUAUUUAGUAA,0.00384 ± 0.0023
7,UCCUGGAUGAGCUUGCAUAGUUUUUAGAAA,0.00315 ± 0.0019
8,UCCUGGAACAGCUUCCAUUGUAUUUAGUUA,0.00345 ± 0.0017
9,UCCUGGAUCAGCUUGCUUAGUAUUUAGUUA,0.0228 ± 0.0071
10,UCCUGGAUGUCGAACGUUAGUAUCUAGUUA,< 0.0001
11,UCCUGCUACAGCUUGCAUAGUAUAAUGUAA,0.00248 ± 0.002
12,UCCUGGAUGAGCUUGCGAUAGUAUUUAGUUA,0.00307 ± 0.0022
13,UCCUGGAACUGCUUGCAAAGUAUUUAGUUA,0.0228 ± 0.008
14,UCCUGGAUGUCGUUGGUUAGUAUUUAGUUA,< 0.0001
15,UCCUGGAUGAGCUUGGAUAGUAUUUAGAAA,0.00463 ± 0.0034
16,UCCUCCUAGAGCUAGCAUAGUAUUUAGUUA,0.0136 ± 0.0043
17,UCCUGGAACAGCUUGCAUAGUAUUUGUUA,0.00531 ± 0.0019
18,UCCUGCUACAGCUUGCAUAGUAUUAUGUAA,0.00194 ± 0.0019
19,UCCUGCUACAGCUUGGAUAGUAUAUAGUUA,0.0128 ± 0.0037
20,UCCUGGAACAGCUUGCAUAGUAUUUAGUUC [g2:g23:cont:t1C],0.00959 ± 0.0037

row,Sequence,pre-steady-state target cleavage rate
1,UCCUGGAUGAGCUUGCAUAGUAUUUUCUAA,0.00391 ± 0.0026
2,UCCUGGAUGUCGAUGCAUACUAUUAAGUUA,< 0.0001
3,UCCUGGAUGUCCUUGCAUAGUAUUUAGGUA,0.00431 ± 0.0026
4,UCCUGGAUGUCGAACGUAUGUAUUUUAGUUA,< 0.0001
5,UCCUGCUACAGCUUGGAUAGUAUUAAGUUA,0.0066 ± 0.0018
6,UCCUGGAUGUCGAACCAGAGUAUUUAGUUA,< 0.0001
7,UCCUGGUACAGCUUGGAUAGUAUUUAGAAA,0.00277 ± 0.0022
8,UCCUGCUUCAGCUAGCAUAGUAUUUAGUUA,0.0566 ± 0.015
9,UCCUCCUACAGCUUGUCAUAGUAUUUAGUUA,0.0546 ± 0.016
10,UCCUGGAUGUCGUUGCAAACUAUUUAGUUA,< 0.0001
11,UCCUCCUACAGCUUGCAUAGUAUUAUGUAA,0.00434 ± 0.0026
12,UCCUCCAUGAGCUUGCAUAGUAUUUAGAAA,0.00475 ± 0.0019
13,UCCUGGAAGAGCAUGCAUAGUAUUUAGUUA,0.0132 ± 0.004
14,UCCUGCUACAGCUUGCCAUAGUAUUUAGUUA,0.00382 ± 0.0023
15,UCCUGGAUGUCGAACGUAUCUAUGUAGUUA,< 0.0001
16,UCCUGGAUCAGCUUGCAUAGUAUUUAGUAUA,0.0115 ± 0.0043
17,UCCUGGAACAGCAUGCAUACUAUUUAGUUA,0.00762 ± 0.0026
18,UCCUGCUACAGCUUGCAUUGUAAUUAGUUA,0.00519 ± 0.0025
19,UCCUGGAUGUCGAACCAUUGUAUUUAGUAA,< 0.0001
20,UCCUGCUACAGCUUGCUAGUAUUUAGUUA,0.00473 ± 0.0031
